The nature of assay [1]: qHTS assay to identify small molecule antagonists of the thyroid receptor (TR) signaling pathway - cell viability counter screen (AID 743064). Further: nearly all actives have a fitted effect of over 50% in size. Further: potency means the concentration at half of the fitted maximal effect. In outline:
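GH3.TRE-Luc rat pituitary cells carrying a TRE-luciferase reporter were treated with compound plus 1 nM T3 (final) for 23.5 h at 37 °C. Viability was then read in the same wells by CellTiter-Fluor fluorescence after a further 30 min.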
For orientation: Quantitative high-throughput screening tests each substance at several concentrations.

The nature of assay [2]: qHTS assay to identify small molecule antagonists of the thyroid receptor (TR) signaling pathway (AID 743065). Further: nearly all actives have a fitted effect of over 55% in size. Further: potency means the concentration at half of the fitted maximal effect. In short, it runs like this: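 GH3.TRE-Luc rat pituitary cells (two TREs driving luciferase) were dosed with compound, then stimulated with 1 nM T3 (final) for 23.5 h at 37 C. ONE-Glo luminescence was the read-out, with CellTiter-Fluor fluorescence as the cytotoxicity counter-screen.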

Assay [3] has as its system thyroid hormone receptor (rat, GH3 cells). Kind of assay: qHTS assay to identify small molecule agonists of the thyroid receptor (TR) signaling pathway (AID 743066; calls by dose curve).
Assay [4] addresses Estrogen receptor (Homo sapiens) (UniProt P03372). Kind of assay: qHTS assay to identify small molecule antagonists of the estrogen receptor alpha (ER-alpha) signaling pathway (AID 743069; active means well fitted curve in the direction sought with a large enough effect in the signal ratio in the repeat runs, not every such curve was filed as active; the % refers to the signal ratio). In short, it runs like this: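 Reporter cells (ER-alpha-bla, HEK293 background) are conditioned overnight in stripped-serum medium (2% charcoal-stripped FBS). Compound and 17beta-estradiol exposure runs 18 hr at 37C, 5% CO2.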

Assay [5] in a line: qHTS assay to identify small molecule antagonists of the estrogen receptor alpha (ER-alpha) signaling pathway - cell viability counter screen (AID 743074; calls by dose curve;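 further: HEK293 cells carrying ER-alpha-UAS-bla reporter stimulated with 17beta-estradiol; nearly all actives have a fitted effect of over 45% in size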).
The target in assay [6] is Estrogen receptor (Homo sapiens) (UniProt P03372). Kind of assay: qHTS assay to identify small molecule agonists of the estrogen receptor alpha (ER-alpha) signaling pathway (AID 743075; calls by dose curve;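 further: HEK293 GripTite cells with ER-alpha and UAS-driven beta-lactamase reporter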).
The target is the same in assay [7]. The assay can be described thus: qHTS assay to identify small molecule agonists of the estrogen receptor alpha (ER-alpha) signaling pathway using the BG1 cell line (AID 743079). Further: nearly all actives have a fitted effect of over 20% in size. Further: potency means the concentration at half of the fitted maximal effect.
Assay [8] is described as follows: qHTS assay to identify small molecule antagonists of the estrogen receptor alpha (ER-alpha) signaling pathway using the BG1 cell line (AID 743080; calls by dose curve;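 further: BG1 cells stimulated with 17beta-estradiol alongside compound; nearly all actives have a fitted effect of over 25% in size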; further: potency means the concentration at half of the fitted maximal effect). In short, it runs like this: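 Seeding, 24 h rest, compound transfer from DMSO, 17beta-estradiol addition, 21.5 h incubation, CellTiter-Fluor (30 min, 37 C), then ONE-Glo (30 min, room temperature): this sequence was run on BG1-Luc-4E2 reporter cells.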

The nature of assay [9]: qHTS assay to identify small molecule antagonists of the estrogen receptor alpha (ER-alpha) signaling pathway using the BG1 cell line - cell viability counter screen (AID 743081).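 Further: compound given together with 17beta-estradiol as the ER stimulus; series mostly up to about 70 µM; nearly all actives have a fitted effect of over 45% in size.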
Another assay concerns the target Aromatase (Homo sapiens) (UniProt P11511). The assay can be described thus: qHTS assay to identify aromatase inhibitors (AID 743083). Further: series mostly up to about 70 µM; nearly all actives have a fitted effect of over 55% in size.

Each structure is given as a SMILES string. Values joined by “and” are separate entries in the source; they are usually repeats but may differ in a detail not shown here. Equal entries are not always repeated. Results filed as inconclusive are left out. Active and inactive are the calls of the source. Unless noted, the call rests on the fitted dose curve; in most records, active means well fitted curve in the direction sought with a large enough effect in the repeat runs; inconclusive means weak or mixed curves; inactive means no such curve, though single readings can be large; an effect the other way counts as inactive or inconclusive.

The record followed here is PubChem BioAssay (Tox21).

Aromatase (Homo sapiens), sequence (P11511 whole entry, looked up): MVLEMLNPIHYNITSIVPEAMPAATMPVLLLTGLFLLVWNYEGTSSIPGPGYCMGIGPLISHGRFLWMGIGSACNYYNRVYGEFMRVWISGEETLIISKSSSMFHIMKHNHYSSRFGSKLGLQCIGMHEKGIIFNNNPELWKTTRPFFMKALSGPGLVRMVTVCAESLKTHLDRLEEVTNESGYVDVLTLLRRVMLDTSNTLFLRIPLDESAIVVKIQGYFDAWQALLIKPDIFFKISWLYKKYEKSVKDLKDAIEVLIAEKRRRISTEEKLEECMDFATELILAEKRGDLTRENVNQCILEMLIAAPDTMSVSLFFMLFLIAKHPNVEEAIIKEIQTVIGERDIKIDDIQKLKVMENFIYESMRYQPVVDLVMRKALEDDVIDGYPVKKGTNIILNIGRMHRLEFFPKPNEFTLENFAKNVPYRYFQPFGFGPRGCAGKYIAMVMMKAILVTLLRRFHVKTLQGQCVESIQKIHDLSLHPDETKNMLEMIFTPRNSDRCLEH
Estrogen receptor (Homo sapiens), sequence (P03372 whole entry, looked up): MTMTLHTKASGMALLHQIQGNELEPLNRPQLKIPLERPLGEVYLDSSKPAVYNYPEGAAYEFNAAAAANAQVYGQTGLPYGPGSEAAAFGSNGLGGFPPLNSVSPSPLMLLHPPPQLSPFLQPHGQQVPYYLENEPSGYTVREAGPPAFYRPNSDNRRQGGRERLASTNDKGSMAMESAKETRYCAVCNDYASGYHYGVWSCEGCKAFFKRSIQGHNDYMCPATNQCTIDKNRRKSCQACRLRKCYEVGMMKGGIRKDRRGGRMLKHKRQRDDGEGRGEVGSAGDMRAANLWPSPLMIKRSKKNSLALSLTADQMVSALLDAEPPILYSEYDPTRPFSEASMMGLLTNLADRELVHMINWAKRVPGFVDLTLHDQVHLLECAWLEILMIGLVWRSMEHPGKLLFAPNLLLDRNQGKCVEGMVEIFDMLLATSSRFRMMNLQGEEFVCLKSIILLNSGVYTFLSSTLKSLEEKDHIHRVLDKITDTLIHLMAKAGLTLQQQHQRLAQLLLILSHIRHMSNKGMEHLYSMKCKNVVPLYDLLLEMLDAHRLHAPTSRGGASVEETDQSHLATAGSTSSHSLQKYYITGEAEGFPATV

Turning to `CCSCc1ccccc1OC(=O)NC`, the Potency result in [1], in assay [2], in assay [3], in assay [4], in assay [5] and in assay [6] was “inactive” each time. Further, the Potency result (in assay [7]; in assay [8]; in [9]; in the assay with Aromatase (Homo sapiens)) was “inactive” throughout.
Take `O=C(O)C(F)(F)C(F)(F)C(F)(F)C(F)(F)C(F)(F)F`: the Potency entry in [1], in assay [2], in assay [3], in [4], in assay [5] and in [6] was “inactive” each time. Moreover, the Potency entry (in [7]; in assay [8]; in assay [9]; with Aromatase (Homo sapiens)) was “inactive” throughout.
Turning to `CCCC1CCCCN1` (centres undefined), the Potency entry in assay [1], in assay [2], in assay [3], in assay [4], in [5] and in assay [6] was “inactive” each time. The Potency entry (in assay [7]; in [8]; in assay [9]; with Aromatase (Homo sapiens)) was “inactive” in each case.
For the compound `CCCCC(CC)CO[N+](=O)[O-]` (centres undefined), the Potency entry in [1], in [2], in assay [3], in assay [4], in [5] and in assay [6] was “inactive” in each case. For the same compound, the Potency entry (in assay [7]; in [9]; with Aromatase (Homo sapiens)) was “inactive” throughout.
With `N#CC(C#N)=C(C#N)C#N`, the Potency entry in assay [1], in assay [2], in assay [3], in assay [4], in [5] and in assay [6] was “inactive” each time. Also, the Potency result (in assay [7]; in assay [9]; with Aromatase (Homo sapiens)) was “inactive” in each case.
For the compound `C=CCOC(=O)C(C)(C)OC(=O)c1cc(-n2c(=O)cc(C(F)(F)F)n(C)c2=O)ccc1Cl`, the Potency result in assay [1], in [2], in assay [3], in assay [4], in assay [5] and in assay [6] was “inactive” throughout. Further, the Potency entry (in assay [7]; in [9]; with Aromatase (Homo sapiens)) was “inactive” each time. Moreover, the Potency in [8] was 26.8 µM (active).
As to `C=C(C)C(=O)OCCCCOC(=O)C(=C)C`, the Potency entry in assay [1], in assay [2], in assay [3], in assay [4], in [5] and in assay [6] was “inactive” each time. The Potency result in assay [7] and in assay [9] was “inactive” in each case.
With `CCc1ccccc1N`, the Potency entry in assay [1], in assay [2], in assay [3], in [4], in assay [5] and in [6] was “inactive” in each case. Also, the Potency result (in assay [7]; in assay [8]; in assay [9]; in the assay with Aromatase (Homo sapiens)) was “inactive” in each case.
Turning to `FC(Cl)(Cl)C(F)(Cl)Cl`, the Potency entry in [1], in assay [2], in assay [3], in assay [4], in [5] and in [6] was “inactive” in each case. For the same compound, the Potency result (in assay [7]; in assay [8]; in [9]; with Aromatase (Homo sapiens)) was “inactive” throughout.
With `CC(C)(C)NCC(O)c1ccccc1Cl` (centres undefined), the Potency entry in [1], in [2], in [3], in assay [4], in [5] and in [6] was “inactive” in each case. In addition, the Potency entry (in [7]; in [8]; in [9]; in the assay with Aromatase (Homo sapiens)) was “inactive” in each case.
Consider `C=C(Cl)Cl`, for which the Potency result in assay [1], in assay [2], in [3], in [4], in [5] and in [6] was “inactive” throughout. The Potency entry (in [7]; in [8]; in assay [9]; in the assay with Aromatase (Homo sapiens)) was “inactive” throughout.
As for `CC(C)c1ccc(OP(=O)(Oc2ccc(C(C)C)cc2)Oc2ccc(C(C)C)cc2)cc1`, the Potency is 54.9 µM (active) and 68.6 µM (active) and 30.6 µM (active) in [1]; 54.9 µM (active) and 54.5 µM (active) and 30.6 µM (active) in assay [2]; 2.75 µM (active) and 6.85 µM (active) in assay [7]. Moreover, the Potency entry (in assay [3]; in assay [4]; in [5]; in assay [6]; in assay [9]; with Aromatase (Homo sapiens)) was “inactive” in each case.
As to `CCCCC1C(=O)NC(=O)N(C2CCCCC2)C1=O` (centres undefined), the Potency entry in [1], in assay [2], in [3], in assay [4], in assay [5] and in assay [6] was “inactive” throughout. Also, the Potency entry (in [7]; in assay [8]; in [9]; in the assay with Aromatase (Homo sapiens)) was “inactive” throughout.
As to `C[N+]1(CCC(C(N)=O)(c2ccccc2)c2ccccc2)CCCCC1`, the Potency result in assay [1], in assay [2], in assay [3], in [4], in assay [5] and in assay [6] was “inactive” each time. In addition, the Potency entry (in [7]; in assay [9]; in the assay with Aromatase (Homo sapiens)) was “inactive” in each case.
For the compound `C1CS1`, the Potency result in [1], in [2], in assay [3], in assay [4], in assay [5] and in assay [6] was “inactive” in each case. The Potency result (in [7]; in assay [8]; in assay [9]; with Aromatase (Homo sapiens)) was “inactive” each time.
As to `c1ccc2c(c1)sc1ccccc12`, the Potency entry in assay [1], in [2], in assay [3], in assay [4], in assay [5] and in assay [6] was “inactive” throughout. Besides, the Potency entry (in assay [7]; in assay [8]; in [9]; with Aromatase (Homo sapiens)) was “inactive” throughout.
As to `CCCCCCCCCCCCN(C)C`, the Potency entry in [1], in [2], in [3], in [4], in assay [5] and in assay [6] was “inactive” in each case. The Potency entry (in assay [7]; in assay [8]; in assay [9]; with Aromatase (Homo sapiens)) was “inactive” throughout.
As to `CCCSP(=S)(OCC)Oc1ccc(SC)cc1` (centres undefined), the Potency result in [1], in assay [2], in [3], in assay [4], in assay [5] and in assay [6] was “inactive” in each case. The Potency entry (in assay [7]; in assay [8]; in assay [9]; in the assay with Aromatase (Homo sapiens)) was “inactive” throughout.
Take `COC(=O)C1(O)c2ccccc2-c2ccccc21`: the Potency entry in assay [1], in assay [2], in [3], in assay [4], in assay [5] and in [6] was “inactive” throughout. Further, the Potency entry (in assay [7]; in assay [8]; in assay [9]; with Aromatase (Homo sapiens)) was “inactive” throughout.
Regarding `CCCC[N+]1(C)[C@@H]2CC(OC(=O)[C@H](CO)c3ccccc3)C[C@H]1[C@@H]1O[C@@H]12` (some centres undefined), the Potency entry in [1], in assay [2], in [3], in assay [4], in [5] and in [6] was “inactive” each time. Moreover, the Potency entry (in assay [7]; in assay [8]; in [9]; with Aromatase (Homo sapiens)) was “inactive” throughout.
Consider `C=CCc1ccccc1O`, for which the Potency entry in [1], in [2], in assay [3], in [4], in assay [5] and in assay [6] was “inactive” throughout. Besides, the Potency entry (in [7]; in assay [8]; in [9]; with Aromatase (Homo sapiens)) was “inactive” in each case.
